Each structure is given as a SMILES string. Inconclusive results are not listed. Activity calls are given as the source filed them. Unless noted, calls follow the shape of the full dose curve.

The text below walks through data of PubChem BioAssay (Tox21).

The nature of test [1]: Nuclear factor erythroid 2-related factor 2/antioxidant responsive element (Nrf2/ARE) small molecule agonists: qHTS cell viability counter screen in human keratinocytes (AID 1919968; active = well fitted curve in the direction sought with a large enough effect in the repeat runs; an effect the other way counts as inactive or inconclusive; also: nearly all actives have a fitted effect of over 55% in size). The procedure, abridged: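 In human HaCaT keratinocytes stably expressing an ARE-driven luciferase, compound exposure lasted 23 h at 37 C under 5% CO2. Viable cells are quantified with a protease-based fluorogenic reagent (CellTiter-Fluor) read 1 h after addition.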
(In qHTS, concentration-response curves come from the screen itself.)

Test [2] in a line: Nuclear factor erythroid 2-related factor 2/antioxidant responsive element (Nrf2/ARE) small molecule agonists: luciferase reporter gene qHTS assay in human keratinocytes (AID 1919969). Also: nearly all actives have a fitted effect of over 35% in size. Also: potency is read from the fitted curve at half-maximal effect. A general note: In a reporter assay the amount or activity of a reporter protein is the signal.
In test [3] the target is Gonadotropin-releasing hormone receptor (Homo sapiens) (UniProt P30968). As to the kind of experiment: Human gonadotropin-releasing hormone receptor (GnRHR) small molecule agonists, calcium flux assay in GnRHR-HEK293 cells (AID 1920063). Also: nearly all actives have a fitted effect of over 35% in size. In a few lines: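 Intracellular calcium rise is the read-out: engineered human GnRHR HEK293 cells, dye-loaded, are exposed to DMSO-dissolved compounds and fluorescence at Ex/Em 480/540 is tracked for 3 min.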

The target of test [4] is KiSS-1 receptor (Homo sapiens) (UniProt Q969F8). Put plainly: Human kisspeptin (KISS1R) small molecule agonists, calcium flux assay in KISS1R-HEK293 cells (AID 1920064; active = well fitted curve in the direction sought with a large enough effect in the repeat runs; an effect the other way counts as inactive or inconclusive). In a few lines: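 Concentration-response testing used 15 concentrations in triplicate on human KISS1R-expressing HEK293 cells. Calcium-dependent fluorescence (Ex/Em 480/540) was followed kinetically for 3 min after compound transfer.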
For orientation: A change in cytosolic calcium serves as a functional read-out for many receptors and channels.

Test [5] in a line: G protein-coupled receptor (GPCR) small molecule agonists, calcium flux assay: HEK293 wild type cell line counter screen (AID 1920065). In a few lines:
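Fluorescence intensity signals activation. After overnight (18 h) culture and a 1 h calcium dye load at 37 C, compounds are added by pin tool and the plate read at 480/540 nm for 3 min in 1 s steps.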

Test [6] in a line: p53 small molecule agonists, cell-based qHTS assay with human liver microsomes (AID 1963577).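 Also: p53 response element beta-lactamase reporter cells with liver microsomes plus NADPH.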 The procedure, abridged: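 p53RE-bla cells; 5 h settle, 37 C/5% CO2; cpd + HLM 0.5 mg/mL + NADPH 0.5 mg/mL (final); 16 h 37 C; LiveBLAzer 2 h RT dark; fluorescence readout.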
Test [7] in a line: p53 small molecule agonists, cell-based qHTS assay with rat liver microsomes (AID 1963578). In a few lines: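 Rat liver microsome activation: microsomes 0.5 mg/mL, NADPH 0.5 mg/mL final; p53RE-bla cells, 16 h 37 C; LiveBLAzer readout, 2 h RT dark.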
Test [8] can be described thus: p53 small molecule agonists, cell-based qHTS assay with human liver microsomes: qHTS cell viability counter screen (AID 1963579). Also: nearly all actives have a fitted effect of over 45% in size. In a few lines: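 Luminescent CellTiter-Glo read-out, 30 min at room temperature, gauged cytotoxicity in p53RE-bla cells exposed 16 h at 37 C to DMSO-dissolved compounds with metabolic activation by human liver microsomes and NADPH, each 0.5 mg/mL final.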

Test [9] in a line: p53 small molecule agonists, cell-based qHTS assay with rat liver microsomes: qHTS cell viability counter screen (AID 1963580). Also: nearly all actives have a fitted effect of over 45% in size. The procedure, abridged:
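After the beta-lactamase ratio was read, CellTiter-Glo was added to the same wells and luminescence measured at 30 min; cells had been treated 16 h at 37 C with compounds, rat liver microsomes and NADPH (0.5 mg/mL final each).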

The nature of test [10]: p53 small molecule agonists, cell-based qHTS assay: qHTS cell viability counter screen (AID 1963581). Also: nearly all actives have a fitted effect of over 45% in size. Also: potency is read from the fitted curve at half-maximal effect. In a few lines:
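Luminescence from CellTiter-Glo, reflecting ATP content, serves as the cytotoxicity measure; it is taken after the 2 h reporter substrate step in HCT-116 p53RE-bla cells dosed for 16 h at 37 C.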

For test [11], the target named is 5-hydroxytryptamine receptor 2A (Homo sapiens) (UniProt P28223). Put plainly: 5-hydroxytryptamine receptor 2A (HTR2A) small molecule antagonists, cell-based qHTS assay (AID 1963586). Also: nearly all actives have a fitted effect of over 45% in size. The procedure, abridged: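 CHO cells stably expressing human HTR2A were plated for 18 h at 37 C, then loaded with calcium dye for 1 h. Compounds were preincubated 5 min at room temperature before DOI (4 nM solution) was added. Kinetic fluorescence was read for 3 min.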

The target is the same in test [12]. As to the kind of experiment: 5-hydroxytryptamine receptor 2A (HTR2A) small molecule agonists, cell-based qHTS assay (AID 1963587). Also: nearly all actives have a fitted effect of over 30% in size. Also: potency is read from the fitted curve at half-maximal effect. In a few lines: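 CHO cells stably expressing human HTR2A, plated 18 h, loaded with calcium dye 1 h at 37 C. Agonist mode: compounds added and intracellular calcium fluorescence recorded kinetically for 2 min at 1 sec intervals.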

Test [13] has as its target Muscarinic acetylcholine receptor M1 (Homo sapiens) (UniProt P11229). As to the kind of experiment: Cholinergic receptor muscarinic 1 (CHRM1) small molecule agonists, cell-based qHTS assay (AID 1963589). Also: nearly all actives have a fitted effect of over 35% in size. The procedure, abridged:
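Fluorescent calcium dye reports M1 activation in stably transfected CHO cells. Compounds, 15 concentrations, added after 1 h dye loading at 37 C; kinetic reading at 1 sec intervals.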

Test [14] in a line: cAMP Responsive Elements (CRE) small molecule agonists, cell-based qHTS assay (AID 1963590). In a few lines:
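Compound exposure lasted 3 h at 37 C/5% CO2 in CRE-bla HEK 293T cells grown in assay medium with 10% dialyzed FBS and 25 mM HEPES. Reporter signal came from LiveBLAzer B/G FRET substrate, 2 h, room temperature.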

Test [15] can be described thus: cAMP Responsive Elements (CRE) small molecule antagonists, cell-based qHTS assay (AID 1963591; active = well fitted inhibition curve with a large enough effect in the signal ratio in the repeat runs, not every such curve was filed as active; the % refers to the signal ratio). In a few lines:
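Stimulation used NKH477 at a final 0.25 uM for 3 h in compound-treated CRE-bla HEK293T cells, seeded 18 h beforehand. Reporter activity was measured with LiveBLAzer B/G FRET substrate after 2 h at room temperature.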

Test [16] deals with Beta-2 adrenergic receptor (Homo sapiens) (UniProt P07550). Put plainly: Adrenergic beta2 receptor (ADRB2) small molecule antagonists, cell-based qHTS assay (AID 1963592). Also: series mostly up to about 92 µM; nearly all actives have a fitted effect of over 50% in size. In a few lines: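 Assay format: CHO-ADRB2 cells, 18-20hr seeding at 37C/5% CO2, then compound plus 1nM isoproterenol agonist mix for 0.5hr RT. Homogeneous time-resolved fluorescence cAMP detection after 1hr, expressed as 665/615 nm ratio.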

The target in test [17] is D(2) dopamine receptor (Homo sapiens) (UniProt P14416). As to the kind of experiment: Dopamine D2 receptor (DRD2) small molecule agonists, cell-based qHTS assay (AID 1963594). Also: nearly all actives have a fitted effect of over 35% in size. In a few lines:
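HEK293 cells stably expressing human DRD2, pre-treated with PDE inhibitor Ro20-1724 (0.1 mM final) and compound 10 min at room temperature, then stimulated with NKH477 (200nM […]) for 30 min. cAMP read by HTRF (665/620 nm).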

The target is the same in test [18]. Put plainly: Dopamine D2 receptor (DRD2) small molecule antagonists, cell-based qHTS assay (AID 1963595; active = well fitted inhibition curve with a large enough effect in the signal ratio in the repeat runs, with a control signal flat; the % refers to the signal ratio; also: potency is read from the fitted curve at half-maximal effect). In a few lines:
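Antagonist mode in DRD2-HEK293 cells: after compound addition with 0.1 mM Ro20-1724, cells received quinpirole (12 nM) and NKH477 (200 nM) for 30 min at room temperature; HTRF cAMP read after 1 h detection.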

Test [19] has as its target Muscarinic acetylcholine receptor M1 (Homo sapiens) (UniProt P11229). As to the kind of experiment: Cholinergic receptor muscarinic 1 (CHRM1) small molecule antagonists, cell-based qHTS assay (AID 1963588). Also: nearly all actives have a fitted effect of over 40% in size. Also: potency is read from the fitted curve at half-maximal effect. In a few lines:
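Compounds were tested at 15 concentrations in three independent runs. Dye-loaded CHRM1-CHO cells were exposed 5 min at room temperature before stimulation by acetylcholine added at 50nM. Intracellular calcium was read kinetically on FDSS for 3 min.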

Test [20] is described as follows: p53 small molecule agonists, cell-based qHTS assay (AID 1963582; active = well fitted activation curve with a large enough effect in the signal ratio in the repeat runs, not every such curve was filed as active; the % refers to the signal ratio). The procedure, abridged: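 After plating, p53RE-bla cells sat 5 h in the incubator; compounds or DMSO vehicle were pinned in; a 16 h incubation at 37 C followed; FRET substrate was added and, 2 h later at RT, fluorescence was measured.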

Sequence of Muscarinic acetylcholine receptor M1 (Homo sapiens) (P11229 whole entry, looked up): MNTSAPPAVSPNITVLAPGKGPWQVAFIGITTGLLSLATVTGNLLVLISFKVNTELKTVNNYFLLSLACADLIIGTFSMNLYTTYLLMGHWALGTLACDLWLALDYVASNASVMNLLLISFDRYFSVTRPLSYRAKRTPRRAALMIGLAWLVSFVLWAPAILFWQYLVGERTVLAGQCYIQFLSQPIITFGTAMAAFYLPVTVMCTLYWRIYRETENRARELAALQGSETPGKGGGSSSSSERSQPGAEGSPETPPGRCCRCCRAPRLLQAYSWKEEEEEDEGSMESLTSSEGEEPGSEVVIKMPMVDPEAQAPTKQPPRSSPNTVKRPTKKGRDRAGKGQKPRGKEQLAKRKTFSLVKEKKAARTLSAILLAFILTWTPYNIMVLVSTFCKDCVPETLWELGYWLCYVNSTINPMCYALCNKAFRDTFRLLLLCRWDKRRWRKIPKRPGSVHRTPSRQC
Sequence of D(2) dopamine receptor (Homo sapiens) (P14416 whole entry, looked up): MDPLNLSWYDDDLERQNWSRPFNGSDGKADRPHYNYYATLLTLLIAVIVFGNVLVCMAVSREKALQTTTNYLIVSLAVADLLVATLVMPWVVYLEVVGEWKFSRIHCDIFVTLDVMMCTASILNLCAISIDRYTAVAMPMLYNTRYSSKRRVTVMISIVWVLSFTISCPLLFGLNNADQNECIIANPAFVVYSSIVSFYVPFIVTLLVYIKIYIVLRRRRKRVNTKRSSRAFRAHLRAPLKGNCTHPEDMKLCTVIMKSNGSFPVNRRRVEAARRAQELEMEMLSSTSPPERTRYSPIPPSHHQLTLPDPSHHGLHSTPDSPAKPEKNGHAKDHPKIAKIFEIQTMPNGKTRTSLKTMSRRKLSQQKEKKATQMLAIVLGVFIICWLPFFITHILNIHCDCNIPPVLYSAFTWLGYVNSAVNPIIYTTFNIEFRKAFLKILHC
Sequence of Gonadotropin-releasing hormone receptor (Homo sapiens) (P30968 whole entry, looked up): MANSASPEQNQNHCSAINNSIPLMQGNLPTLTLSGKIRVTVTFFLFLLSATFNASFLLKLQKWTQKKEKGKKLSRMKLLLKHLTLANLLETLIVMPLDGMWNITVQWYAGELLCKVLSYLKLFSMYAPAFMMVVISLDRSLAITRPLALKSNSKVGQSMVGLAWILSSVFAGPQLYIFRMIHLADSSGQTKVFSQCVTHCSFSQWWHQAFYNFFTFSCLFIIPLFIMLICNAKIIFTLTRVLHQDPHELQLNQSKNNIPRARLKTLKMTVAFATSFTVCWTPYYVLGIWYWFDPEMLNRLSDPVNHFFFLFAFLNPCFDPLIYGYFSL
Sequence of KiSS-1 receptor (Homo sapiens) (Q969F8 whole entry, looked up): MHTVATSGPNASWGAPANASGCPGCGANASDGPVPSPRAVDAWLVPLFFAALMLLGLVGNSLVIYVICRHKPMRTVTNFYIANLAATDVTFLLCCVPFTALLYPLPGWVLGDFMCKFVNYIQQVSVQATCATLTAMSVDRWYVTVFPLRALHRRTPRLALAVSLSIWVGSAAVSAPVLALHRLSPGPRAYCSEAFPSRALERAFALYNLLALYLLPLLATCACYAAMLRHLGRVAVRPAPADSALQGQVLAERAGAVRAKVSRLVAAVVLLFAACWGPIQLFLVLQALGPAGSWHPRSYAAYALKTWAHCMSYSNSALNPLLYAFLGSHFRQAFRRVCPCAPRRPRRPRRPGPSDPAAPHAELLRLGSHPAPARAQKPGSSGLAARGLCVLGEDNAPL
Sequence of 5-hydroxytryptamine receptor 2A (Homo sapiens) (P28223 whole entry, looked up): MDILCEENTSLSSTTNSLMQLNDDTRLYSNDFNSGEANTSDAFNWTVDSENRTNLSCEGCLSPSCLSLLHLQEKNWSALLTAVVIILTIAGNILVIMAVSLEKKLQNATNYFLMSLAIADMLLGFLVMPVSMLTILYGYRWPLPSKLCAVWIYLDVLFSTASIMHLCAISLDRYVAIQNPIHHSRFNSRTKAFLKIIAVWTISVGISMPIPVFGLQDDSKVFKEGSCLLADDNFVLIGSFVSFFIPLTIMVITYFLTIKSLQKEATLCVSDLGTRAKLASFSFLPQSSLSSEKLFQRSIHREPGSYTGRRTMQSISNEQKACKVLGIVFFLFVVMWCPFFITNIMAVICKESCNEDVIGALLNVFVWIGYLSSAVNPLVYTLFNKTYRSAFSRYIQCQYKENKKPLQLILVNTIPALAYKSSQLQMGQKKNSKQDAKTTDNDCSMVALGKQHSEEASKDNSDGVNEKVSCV
Sequence of Beta-2 adrenergic receptor (Homo sapiens) (P07550 whole entry, looked up): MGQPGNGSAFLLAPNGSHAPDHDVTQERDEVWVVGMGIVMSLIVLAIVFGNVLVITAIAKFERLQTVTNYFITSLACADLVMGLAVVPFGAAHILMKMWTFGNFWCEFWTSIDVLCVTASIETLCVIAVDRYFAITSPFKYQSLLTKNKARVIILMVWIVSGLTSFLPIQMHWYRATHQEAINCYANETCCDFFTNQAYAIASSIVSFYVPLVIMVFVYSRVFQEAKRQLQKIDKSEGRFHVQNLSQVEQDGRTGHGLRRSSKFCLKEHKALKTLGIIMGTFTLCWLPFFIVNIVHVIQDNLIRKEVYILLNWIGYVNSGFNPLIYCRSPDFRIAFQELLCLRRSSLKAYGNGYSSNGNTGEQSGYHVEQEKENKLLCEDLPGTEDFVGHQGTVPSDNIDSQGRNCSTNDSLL

In the case of `CSC1=N[C@@](C)(c2ccccc2)C(=O)N1Nc1ccccc1`, the Potency result in test [1], in [2], in test [3], in [4], in [5] and in test [6] was “inactive” each time. Besides, the Potency entry in test [7], in test [8], in [9], in [10], in [11] and in [12] was “inactive” each time. Besides, the Potency result in test [13], in test [14], in [15], in test [16], in test [17] and in test [18] was “inactive” in each case.

For `NC(=O)c1ccc(N)nc1`, the Potency result in [1], in test [2], in test [3], in test [4], in test [5] and in test [6] was “inactive” in each case. The Potency result in [7], in [8], in [9], in [11], in [12] and in test [19] was “inactive” each time. For the same molecule, the Potency entry in test [13], in [14], in test [15], in test [16], in test [17] and in test [18] was “inactive” throughout. In addition, the Potency in test [10] is 5.76 µM (active).

For `CCC(C(N)=O)N1CCCC1=O` (stereo not drawn), the Potency result in test [1], in test [2], in [3], in test [4], in test [5] and in test [6] was “inactive” throughout. For the same molecule, the Potency result in test [7], in [8], in test [9], in test [10], in test [11] and in test [12] was “inactive” throughout. Moreover, the Potency entry in test [19], in [14], in test [15], in test [16] and in [18] was “inactive” each time.

In the case of `C=CCC1=C(C)[C@@H](OC(=O)[C@@H]2[C@@H](C=C(C)C)C2(C)C)CC1=O`, the Potency entry in [1], in test [3], in [4], in [5], in test [6] and in [7] was “inactive” each time. For the same molecule, the Potency entry in test [8], in [9], in test [10], in test [11], in test [12] and in [13] was “inactive” in each case. Also, the Potency entry in test [17] is “inactive”. Besides, the Potency in test [2] is 61.1 µM (active); in [19] it was 16.8 µM (active).

Take `COc1ccc(CN2CCNCC2)c(OC)c1OC`: the Potency result in [1], in test [2], in test [3], in test [4], in test [5] and in test [6] was “inactive” each time. Besides, the Potency result in test [7], in test [8], in test [9], in test [10], in [20] and in [15] was “inactive” throughout. Further, the Potency entry in test [16], in test [17] and in test [18] was “inactive” in each case.

On to `CC(C)NCC(O)c1ccc(N)c(C#N)c1` (stereo not drawn), for which the Potency entry in [1], in test [2], in [3], in test [4], in test [5] and in test [6] was “inactive” throughout. Besides, the Potency entry in test [7], in test [8], in test [9], in test [10], in [20] and in test [19] was “inactive” each time. Also, the Potency entry in test [13], in [15] and in test [17] was “inactive” each time. Also, the Potency was 7.56 µM (active) in test [12] and 0.0047 µM (active) in test [18].

Consider `CCC1(c2ccccc2)C(=O)NC(=O)NC1=O`, for which the Potency result in test [1], in test [2], in test [3], in [4], in test [5] and in test [6] was “inactive” each time. Besides, the Potency entry in [7], in test [8], in test [9], in test [10], in [20] and in [14] was “inactive” throughout. The Potency result in [15], in test [16], in test [17] and in test [18] was “inactive” throughout.

In the case of `CCCN1CCC[C@@H]2Cc3[nH]ncc3C[C@H]21`, the Potency result in test [1], in test [2], in test [3], in test [4], in [5] and in [6] was “inactive” throughout. Further, the Potency result in test [7], in test [8], in test [9], in test [10], in [20] and in test [19] was “inactive” in each case. The Potency entry in test [13], in [14], in test [15] and in [16] was “inactive” each time.
